Each sequence was assayed against AACS (assay: pooled miR-30 sensor sort-seq; sequence = guide strand). Conditions: shRNA.

First: TACAGATCCAGGGTCTCGGGGT
Second: TTGGAATCTTTGAAAGGTCTAT
The sensor-assay potency score (higher = more potent) of the first is lower: -0.361 for the first, 0.0735 for the second.

Going from TTTTCTGCATAGTTGAGCCGAC to TAGGCCTTTAACCACCTGCTGC, the sensor-assay potency score (higher = more potent) falls from -0.296 to -1.19.

Compared with TTACAGTGCACACGGGTGCGGC, TTGAGGGTGCCGTCACTCCGGC is lower in sensor-assay potency score (higher = more potent): -0.808 for the first, -1.01 for the second.

Going from TAGCACAGGAGGATGTCACTGC to TCTGTCATTCTCTTTGTGCCGC, the sensor-assay potency score (higher = more potent) falls from 0.828 to 0.211.

Going from TTTGACGGCAACTTCCACTTTC to TTTCGATGTGTCCACAACCTCA, the sensor-assay potency score (higher = more potent) falls from -0.286 to -1.33.

Going from TGATTCTGCAGTAGTCGCCATG to TTGATTCTGCAGTAGTCGCCAT, the sensor-assay potency score (higher = more potent) rises from -0.951 to 0.104.

Each sequence was assayed against AADACL2 in the same assay as above. Conditions: shRNA.

Compared with TACAACAACAGCATCAAGCGTG, TTCAGCATCATTCTGCACCTGT is higher in sensor-assay potency score (higher = more potent): -0.148 for the first, 0.443 for the second.

Going from TTGGCAAGTACAATCGTACTGG to TTTTATTTCAGCATCATTCTGC, the sensor-assay potency score (higher = more potent) rises from 0.407 to 0.839.

First: TATCTCTTATCCTAAGACCTAG
Second: TAACATACATAAGTCCATCATC
The sensor-assay potency score (higher = more potent) of the first is higher: -0.412 for the first, -1.34 for the second.

First: TTTTGTAAGAATTTTTTCCAAA
Second: TAACTGAGAATCATTGGCCAAC
The sensor-assay potency score (higher = more potent) of the first is higher: -1.07 for the first, -1.39 for the second.

Going from TAAACAGATGTCTTGACTCCAG to TAAATGTACAAGTTTTAGCGAT, the sensor-assay potency score (higher = more potent) falls from -0.578 to -0.754.

Going from TTGTAACATACATAAGTCCATC to TTTTTGGCAAGTACAATCGTAC, the sensor-assay potency score (higher = more potent) rises from -1.14 to -0.474.

These sequences were tested against AADACL3 in the same assay as above. Conditions: shRNA.

First: TAGCAGATGAAACTCCAGGTGA
Second: TTGTTGACAAACCACTGCGGCT
The sensor-assay potency score (higher = more potent) of the first is higher: -0.205 for the first, -1.56 for the second.

First: TAGATCAGGATCTGAGCCCGGA
Second: TTTCATGATGACCTCTTGCCAG
The sensor-assay potency score (higher = more potent) of the first is higher: 0.297 for the first, -1.07 for the second.

Compared with TTACTTCCAAGTAAGCAGCTTC, TACAACAGTGAATTGTCCCGGA is higher in sensor-assay potency score (higher = more potent): 0.308 for the first, 0.727 for the second.

Compared with TATGTCATCTTCTGCAATCAGG, TTCATGATGACCTCTTGCCAGG is lower in sensor-assay potency score (higher = more potent): -1.03 for the first, -1.37 for the second.

First: TTTTCTTGTACAACAGTGAATT
Second: TTATGCTTAGGTAACTTGCGGT
The sensor-assay potency score (higher = more potent) of the first is lower: -1.64 for the first, 0.0464 for the second.

Going from TATGCTTAGGTAACTTGCGGTA to ATCCGTGACCACAACATCGGGA, the sensor-assay potency score (higher = more potent) rises from -0.306 to 0.0942.

Each sequence was assayed against AATK in the same assay as above. Conditions: shRNA.

Compared with TTGCCTTCTGATCTCAGCGGAA, TTGATGGCAGACACCTCGCCAC is higher in sensor-assay potency score (higher = more potent): -0.981 for the first, -0.828 for the second.

TAGTTCTCGGTGTCATAGCCAC gave a sensor-assay potency score (higher = more potent) of -0.895.
